# From PubChem BioAssay
# HT1080 IDH1KD tx – toxicity to HT-1080 IDH1 knockdown cells (counter line); Potency, µM (series often up to 46.1 µM), without a hit: at the highest dose activity, negative = toxicity, actives largely listed as cytotoxic; 360,000 compounds, 2% hits; HT-1080 IDH1 knockdown viability, ATP luminescence, 48 h;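 further: potency means the concentration at half of the fitted maximal effect; 0% = DMSO wells and -100% = cell-free medium wells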
#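 After a 2 h attachment period, IDH1KD HT-1080 cells took pin-transferred compound for 48 h at 37 °C; ATP-based luminescence after 10 min room-temperature reagent incubation reported viability.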
# IL-1B inflam inh – inhibitors of inflammasome signaling (IL-1 beta secretion); THP-1 LPS/ATP IL-1B secretion, AlphaLISA, 16 h; stronger effect = lower value; activity change, % at 57.5 µM; 360,000 compounds, 4.7% hits; in the data active means activity change below about -50%; inconclusive means mostly about -30% to -49%
#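 THP-1 cells pretreated 1 hr with compounds (up to 57.5 uM final), then stimulated with LPS (250 ng/mL final) plus ATP (1.25 mM final); secreted IL-1B measured by AlphaLISA after 16 hr, decreased signal indicating inhibition.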
# DT40 TDP1 CPT – growth inhibition of DT40 Tdp1-/-;hTDP1 cells with camptothecin (screen for TDP1 inhibitors). Potency, µM (highest dose often 46.2 µM), for inactives: at the highest dose activity change, negative = growth inhibition, most hits filed as inhibitors. chicken DT40 Tdp1-/-;hTDP1 cells + 20 nM CPT, ATP luminescence, 48 h. 420,000 compounds, 12% hits. AID 686979; further: potency means the concentration at half of the fitted maximal effect; nearly all actives have a fitted effect of over 55% in size
#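 Chicken DT40 Tdp1-/- cells complemented with human TDP1, 400 cells/well, exposed to compounds plus 20 nM camptothecin for at least 48 h at 37 C; viability read as ATP content by CellTiter-Glo luminescence.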
# HT1080-NT tox – kills 2HG-producing HT-1080-NT fibrosarcoma cells; HT-1080-NT fibrosarcoma viability, CellTiter-Glo ATP luminescence, 48 h; Potency, µM (series often up to 46.1 µM), inactives show top-dose activity, negative = less viability, most hits filed as cytotoxic; 360,000 compounds, 1.6% hits;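 further: NT is the 2HG producing partner of a matched IDH1 knockdown line; potency means the concentration at half of the fitted maximal effect; 0% = DMSO-treated cells and -100% = media-only wells without cells; nearly all actives have a fitted effect of over 55% in size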
#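 Viability of the 2HG-overproducing fibrosarcoma line after 48 hours of compound exposure at 37 degrees C was determined by luminescence with CellTiter-Glo, and concentration-effect curves were then fitted and categorized.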
# TDP1 cell noCPT – qHTS for Inhibitors of human tyrosyl-DNA phosphodiesterase 1 (TDP1): qHTS in cells in absence of CPT. DT40 Tdp1-/- hTDP1 cells, no CPT, ATP luminescence, 48 h. Potency, µM (series often up to 46.2 µM), inactives show at the highest dose activity change, negative = growth inhibition, usual class: inhibitors. 420,000 compounds, 15% hits; further: potency means the concentration at half of the fitted maximal effect; nearly all actives have a fitted effect of over 55% in size
#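 No-CPT arm: Tdp1-/-;hTDP1 DT40 cells (400/well) plus compounds, incubated ≥48 hr at 37 °C. Readout CellTiter-Glo luminescence.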
# Starred values were filed as active, the others as inactive; ? = inconclusive; . = not tested or not shown; ! = a repeat was not active. This is a sample that favours compounds with a hit; in the whole collection about 19% have one here. Unless noted, the call rests on the fitted dose curve; in most records, active means well fitted curve in the direction sought with a large enough effect; inconclusive means small, poorly fitted or top-dose-only effect, or another doubt; inactive means no such curve, though single readings can be large; an effect the other way counts as inactive or inconclusive. Unless noted, on the % scale 0 is the no-effect control and ±100 the full control effect.
SMILES,HT1080 IDH1KD tx,IL-1B inflam inh,DT40 TDP1 CPT,HT1080-NT tox,TDP1 cell noCPT
CC1Cc2cc(S(=O)(=O)NCc3ccccc3)ccc2N1C(=O)C1CC1 (centres undefined),-3%,0,?,-9%,?
O=C(CSc1ccccc1F)NCC1(N2CCCCC2)CCCCC1,-1%,0,?,-1%,22%
Cc1ccc(CNC(=O)C2(C)CCN2C(=O)Cc2ccc(C(C)(C)C)cc2)cc1 (centres undefined),?,-14,16µM*,?,18µM*
CCOC(=O)CSc1nc2ccccc2c(=O)n1CCc1ccc(OC)c(OC)c1,.,.,13µM*,.,12µM*
COc1ccc(-n2c(=O)c(-c3ccccc3)nc3cnc(N4CCOCC4)nc32)cc1,.,.,11%,.,8%
O=C1N(Cc2cccc(Cl)c2)C[C@@H]2C[C@@H](c3cccc4ncccc34)N3CCC[C@@]123,-8%,-74*,23µM*,-27%,23µM*
CCOC(=O)/C(C#N)=C/C=C1\C=Cc2ccccc2N1CC,0%,?,21µM*,6%,23µM*
C[C@H](NC(=O)c1ccco1)C(=O)Nc1nnc(SCc2ccccc2)s1,7%,18,-18%,5%,24%
CN(C)c1cccc(C(=O)Nc2nc3ccc(S(=O)(=O)N4CCCC4)cc3s2)c1,.,.,6.5µM*,.,8.2µM*
CCN(CC)c1ccc(NC(=O)CN2C(=O)c3cccnc3Sc3ccccc32)c(C)c1,.,.,16µM*,.,13µM*
Cc1cc(NC(=O)NC(=O)c2ccccc2NC(=O)CN)ccc1Oc1ncc(Br)cn1,?,-15,0.82µM*,0.52µM*,0.58µM*
COc1ccccc1CNS(=O)(=O)c1ccc(N2CCCC2)cc1Br,-13%,-5,16µM*,-11%,?
CCN(CC)C(=O)Cn1cc(SCC(=O)Nc2ccccc2F)c2ccccc21,.,.,?,.,26µM*
CC(NS(=O)(=O)c1cccc(C(=O)N(C)Cc2ccc(N3CCOCC3)cc2)c1)c1ccccc1 (centres undefined),0%,-20,?,-6%,?
O=C1[C@H]2[C@@H](c3ccc(F)cc3)N3C(=O)N(c4cccc(F)c4)C(=O)[C@@]3(Cc3ccc(Cl)cc3)[C@H]2C(=O)N1C1CCCCC1,11%,-3,?,3%,?
O=S(=O)(c1ccccc1)c1ncc(C(F)(F)F)cc1Cl,16µM*,-106*,4.1µM*,?,3.7µM*
COc1ccc(-n2ncc3c(SCC(=O)N4CCN(c5ccccc5OC)CC4)ncnc32)cc1,-1%,39,?,-3%,21µM*
Cc1c(Nc2ncccc2C(=O)O)cccc1C(F)(F)F,12%,22,?,-1%,4µM*!
CN(C)c1ccc(-c2ccnc3c2CC(C)(C(=O)Nc2cccc(Oc4ccccc4)c2)O3)cc1 (centres undefined),-11%,36,-21%,-1%,-10%
O=C(NCC1CCCO1)c1ccc(Oc2ccc([N+](=O)[O-])cc2Cl)cc1 (centres undefined),-6%,9,-1%,1%,11%
N#Cc1nc(/C=C/c2ccc(F)cc2)oc1N1CCN(c2ccccc2)CC1,.,.,-21%,.,-7%
COc1cccc2cc(-c3nnc(SCC(=O)NCc4ccccc4)n3C)oc12,15%,?,?,3%,?
Cc1ccccc1C(=O)Nc1ccc(Br)c(C)n1,1%,-3,?,-2%,9.2µM*
C[C@H]1CN([C@@H](C)CO)C(=O)Cc2cc(NS(C)(=O)=O)ccc2O[C@@H]1CN(C)Cc1ccc(Cl)c(Cl)c1,-18%,?,?,?,-26%
CC(=O)c1c(C)oc2ccc(N(C(C)=O)S(=O)(=O)c3ccc(F)cc3C)cc12,-2%,-7,12µM*,23%,16µM*
SMILES,HT1080 IDH1KD tx,IL-1B inflam inh,DT40 TDP1 CPT,HT1080-NT tox,TDP1 cell noCPT
Cc1ccccc1OCC(=O)Nc1ccc2nc(SCc3ccccc3)sc2c1,.,.,-13%,.,4%
CCOC(=O)COc1c(-c2ccc(OC)cc2)oc2ccccc2c1=O,-4%,11,?,5%,?
COc1ccc(C(=O)OC(C)C(=O)NC2CCCc3ccccc32)cc1OC (centres undefined),-1%,-52*,-30%,4%,-16%
N#Cc1cccc(C#N)c1Oc1ccc(N)cc1,12%,-12,-3%,11%,?
Cc1ccc(CCNC(=O)CSCc2ccc(F)cc2)cc1,-2%,-12,11%,2%,4%
CC(Sc1nnc(CN2CCCC2)n1Cc1ccccc1)C(=O)Nc1ccccc1 (centres undefined),3%,20,-10%,2%,-5%
Cn1c(-c2cccc(OCc3ccccc3)c2)nc2c1c(=O)[nH]c(=O)n2Cc1ccccc1,11%,9,21µM*,11%,16µM*
CCOC(=O)N1CCN(C(=O)C[C@@H]2C[C@@]3(C(=O)OCC)CCC=C3N(Cc3ccc(Cl)cc3Cl)C2=O)CC1,?,0,18µM*,-17%,15µM*
CCOC(=O)C1CCN(Cc2ccc(O)c3ncccc23)CC1,-30%,13,4.6µM*,?,3.7µM*
CN(C)c1ccc2cc(S(=O)(=O)O)cc(O)c2c1,2%,-22,?,15%,-9%
CN(Cc1ccccc1)C(=O)CSc1nc2ccsc2c(=O)n1-c1ccc(F)cc1,.,.,?,.,21µM*
O=C(NC1(C(F)(F)F)C(=O)Nc2c1c(=O)[nH]c(=O)n2-c1ccccc1)c1ccncc1 (centres undefined),0%,22,-5%,1%,-1%
